The source made the active and inactive calls. Unless noted, no rule for the calls is given here.

Test [1] relates to Wnt5a (protein binding on small-molecule microarray). In words: small molecules binding Wnt5a protein – biophysical, small-molecule microarray, 635/667 nm fluorescence, primary screen (AID 1142).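 Also: fluorescence read at 667 nm with signal to noise per printed feature.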 Particulars: 635 nm fluorescence, higher = more signal.
Test [2] is described as follows: ATP-based viability of Huh7 replicon cells – cell-based, CellTiter-Glo luminescence, basal, 48 h, cytotoxicity control for HCV replication inhibitor project, primary screen (AID 1143).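 Also: Huh7 hepatoma cells carrying a hepatitis C replication reporter with no stimulus; test concentration not given here.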 The settings on record: higher = more signal, called active from +8 up or from −8 down.
A short description of test [3]: Pseudomonas biofilm growth suppression – PAO1 strain, BacTiter-Glo luminescence, LB-PBS, primary screen (AID 1144). Particulars: P. aeruginosa PAO1 biofilm, 12 h, higher = more signal.
Test [4] in a line: basal CRE-LacZ reporter activity in PC12 – cell-based, unstimulated, primary screen (AID 1145). The settings on record: no forskolin, luminescence, 4.5 h, higher = more signal, called active from +8 up or from −8 down.
A short description of test [5]: forskolin-driven CRE-LacZ activity in PC12 – cell-based, CRE-LacZ reporter, forskolin-stimulated, primary screen (AID 1146).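 Also: PC12 cells with 6xCRE LacZ reporter stimulated by forskolin 10 µM; beta-galactosidase reporter signal reflecting CREB driven transcription.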 The settings on record: luminescence, 4.5 h, higher = more signal, called active from +8 up or from −8 down.
In test [6] the target is Streptavidin (Streptomyces avidinii) (UniProt P22629). In words: compounds binding control protein streptavidin – biophysical, small-molecule microarray, 635/667 nm fluorescence, artefact control for SMM compound annotation, primary screen (AID 1147).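 Also: signal reflects streptavidin binding to arrayed compounds as a control protein.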 The settings on record: higher = more signal.
Test [7] can be described thus: probe aInhba binding on compound microarray – biochemical, small-molecule microarray, 635/667 nm fluorescence, primary screen (AID 1148).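 Also: score merges 667nm spot fluorescence with signal-to-noise for antibody binding to printed compounds.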 The settings on record: higher = more signal.
Test [8] addresses Torsin-1A (Homo sapiens) (UniProt O14656). In words: TOR1A wild-type binding on microarray – cell lysate, small-molecule microarray, lysate, 635/667 nm, primary screen (AID 1149). Particulars: COS7 hTOR1A-WT lysate, 635 nm fluorescence, higher = more signal.
For test [9] the target is unchanged. In words: torsin A mutant lysate binding on microarrays – cell lysate, small-molecule microarray, COS7 lysate, 635/667 nm fluorescence, primary screen (AID 1150).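 Also: score pools 667 nm emission and signal to noise measuring lysate protein binding.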 The settings on record: COS7 hTOR1A mutant lysate, 635 nm fluorescence, higher = more signal.
In test [10] the test system is Sonic hedgehog protein (Shh). In words: Sonic hedgehog microarray binding compounds – biochemical, small-molecule microarray, 635/667 nm fluorescence, primary screen (AID 1151).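 Also: Shh protein binding to compounds spotted on small-molecule microarray slides; score combines spot fluorescence intensity with signal-to-noise across triplicate slides.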 Particulars: 635 nm fluorescence, higher = more signal.

Streptavidin (Streptomyces avidinii), sequence (P22629 whole entry, looked up): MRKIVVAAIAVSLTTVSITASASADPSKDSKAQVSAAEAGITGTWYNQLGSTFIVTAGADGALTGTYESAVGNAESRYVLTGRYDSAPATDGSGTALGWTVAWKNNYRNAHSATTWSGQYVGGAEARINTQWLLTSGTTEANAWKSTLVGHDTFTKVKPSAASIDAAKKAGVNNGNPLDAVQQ
Torsin-1A (Homo sapiens), sequence (O14656 whole entry, looked up): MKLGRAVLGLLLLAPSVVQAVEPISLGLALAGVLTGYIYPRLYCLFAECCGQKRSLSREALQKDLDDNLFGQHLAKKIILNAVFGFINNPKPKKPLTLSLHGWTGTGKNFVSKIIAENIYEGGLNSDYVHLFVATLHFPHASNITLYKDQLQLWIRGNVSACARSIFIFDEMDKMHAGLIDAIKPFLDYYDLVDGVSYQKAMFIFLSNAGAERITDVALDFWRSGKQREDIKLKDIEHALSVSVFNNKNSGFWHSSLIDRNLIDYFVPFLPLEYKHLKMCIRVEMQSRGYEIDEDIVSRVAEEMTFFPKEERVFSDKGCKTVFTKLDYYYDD

In the case of `COc1ccccc1CN1C(=O)c2ccccc2[C@@]2(Cc3ccccc3N(CCCN(C)C)C2=O)[C@@H]1c1ccc(CO)cc1`, the composite z-score is -0.0961 in [1]; 0.224 in [6]; -0.19 in [7]; -0.0118 in [8]; 0.0265 in [9]; 0.243 in test [10]. Further, the z-score is -4.71 (inactive) in test [2], -0.516 (inactive) in test [3], -0.0243 (inactive) in test [4] and -0.926 (inactive) in test [5].
`C=C(CCCC)C(=O)CC[C@@H](OC(C)=O)c1ccc(CO)o1`: the composite z-score in test [1] was 0.52; in test [6], -0.918; in test [7], -0.154; in test [8], -0.0372; in test [9], 0.232; in test [10] it was 1.95. In addition, the z-score in test [2] was -1.56 (inactive); in [3], -0.905 (inactive); in test [4], -0.35 (inactive); in [5], 0.516 (inactive).
In the case of `CC(C)N1CC=CC23O[C@@H]4C=CCOC(=O)[C@@H]4[C@H]2C(=O)N(CCCCCO)[C@@H]3C1=O` (stereo not given in full), the composite z-score is -0.094 in test [1]; -0.48 in test [6]; -0.152 in test [7]; -0.167 in [8]; 1.09 in test [9]; 0.0095 in test [10]. For the same molecule, the z-score in [2] was -1.27 (inactive); in [3], -1.56 (inactive); in test [4], -1.72 (inactive); in [5], -0.679 (inactive).
As to `O=C1OCCC=C[C@H]2OC34C=CCN(Cn5nnc6ccccc65)C(=O)[C@H]3N(CCO)C(=O)[C@@H]4C12` (stereo not given in full), the composite z-score in [1] is -0.83; in test [6] it was -1.48; in test [7] it was -0.251; in test [8] it was -1.01; in test [9], -1.32; in [10], -0.61. Moreover, the z-score in test [2] is -0.208 (inactive); in test [3] it was -1.39 (inactive); in test [4], -1.3 (inactive); in [5] it was -0.688 (inactive).
For `C#CCN(C/C=C/c1ccccc1)[C@H](CO)c1ccccc1`, the composite z-score in test [1] was 0.325; in test [6], 0.41; in test [7], -0.103; in test [8] it was 0.25; in test [9], 0.294; in [10], 0.743. In addition, the z-score in test [2] is -3.79 (inactive); in test [3] it was -0.192 (inactive); in [4] it was 1.65 (inactive); in test [5] it was -0.121 (inactive).
Consider `COC(=O)[C@@]1(Cc2ccc(F)cc2)[C@H]2c3cc(C(=O)N(C)C)n(Cc4ccc(C)o4)c3C[C@H]2CN1C(=O)c1ccccc1`, for which the composite z-score in test [1] is 0.798; in test [6], -0.649; in [7], 1.7; in test [8], 4.51; in [9], 4.51; in [10], -0.81. In addition, the z-score is -2.07 (inactive) in [2], -0.927 (inactive) in [3], 0.387 (inactive) in test [4] and -0.554 (inactive) in test [5].
In the case of `C=C(CCCC)C(=O)CC[C@H](OC(=O)c1cccnc1)c1ccc(OCCO)cc1`, the composite z-score was 0.0366 in [1]; -0.118 in test [6]; 0.0903 in [7]; 0.471 in test [8]; 0.546 in test [9]; 0.381 in test [10]. In addition, the z-score in [2] was -2.23 (inactive); in test [3], 0.192 (inactive); in [4], 13.3 (active); in [5], 2.15 (inactive).
On to `COCCCNC(=O)[C@@]1(Cc2ccccc2CN=[N+]=[N-])N=C(c2ccc(OCCCO)cc2)O[C@H]1c1ccccc1CN=[N+]=[N-]`, for which the composite z-score was 1.08 in [1]; 0.521 in test [6]; -0.0195 in test [7]; 0.0552 in test [8]; 0.511 in [9]; -0.933 in test [10]. Also, the z-score was -5.48 (inactive) in [2], -1.5 (inactive) in test [3], 0.76 (inactive) in [4] and -1.68 (inactive) in test [5].
`C=CC[C@]1(C(N)=O)COC(c2ccc(OCCCO)cc2)=N1`: the composite z-score is 0.469 in test [1]; -0.266 in test [6]; 0.027 in [7]; 1 in test [8]; 1.18 in test [9]; 0.395 in test [10]. The z-score in [2] is -1.33 (inactive); in test [3], -0.151 (inactive); in test [4] it was 0.0359 (inactive); in [5], 0.127 (inactive).
Take `COc1cc2c(cc1OC)CN(C(=O)[C@H]1[C@@H]3C(=O)O[C@@H](c4ccccc4)[C@@H](c4ccccc4)N3[C@@H](c3ccccc3OCCO)[C@]13C(=O)Nc1ccc(C#CCCO)cc13)CC2`: the composite z-score was 0.703 in test [1]; 0.225 in [6]; -0.0567 in test [7]; -0.0954 in test [8]; 0.142 in test [9]; 1.75 in test [10]. Further, the z-score in [2] is -0.964 (inactive); in [3], 0.677 (inactive); in test [4], 0.712 (inactive); in test [5] it was 1.64 (inactive).
For the molecule `COCC(=C=CC[C@H](O)c1cccc(OCCO)c1)CCO`, the composite z-score is 0.461 in test [1]; -0.33 in test [6]; -0.12 in test [7]; -0.744 in test [8]; -0.434 in test [9]; 1.81 in [10]. Also, the z-score in test [2] was 0.15 (inactive); in test [3], -0.833 (inactive); in test [4] it was 0.0281 (inactive); in test [5], 0.324 (inactive).
In the case of `COc1ccc([C@H]2C[C@H]3C(I)=C[C@@H]2C(=O)[C@]32CO2)cc1`, the composite z-score in test [1] was -0.149; in test [6], 1.25; in [7] it was -0.152; in test [8] it was -0.067; in [9], -0.126; in test [10] it was 0.817. The z-score was -0.307 (inactive) in [2], -0.125 (inactive) in test [3], 5.38 (inactive) in test [4] and -1.6 (inactive) in test [5].
Take `CC=CC(O)C1C=CC2C(=O)N(C)C(=O)C2N1N(c1ccccc1)c1ccccc1` (stereo not given): the composite z-score in test [1] is 0.16; in test [6], 0.29; in test [7], 0.0536; in [8] it was 2.7; in [9], 1.3; in test [10], 0.306. The z-score in test [2] was 0.695 (inactive); in [3] it was 0.305 (inactive); in [4], -0.326 (inactive); in test [5], 0.493 (inactive).
As to `COc1ccc([C@H]2OC[C@@H]3CCC(=O)N32)cc1`, the composite z-score in [1] is 0.279; in test [6], 0.711; in test [7], 0.114; in test [8] it was 1.08; in test [9] it was 0.214; in test [10], 0.79. Also, the z-score in [2] was 0.638 (inactive); in test [3], 0.495 (inactive); in test [4], 1.2 (inactive); in test [5] it was 0.426 (inactive).
On to `O=C1OCC=C[C@H]2OC34C=CCN(Cn5nnc6ccccc65)C(=O)[C@H]3N(CCCCCO)C(=O)[C@@H]4[C@@H]12` (stereo not given in full), for which the composite z-score in test [1] is 0.238; in [6], -0.573; in test [7] it was -0.348; in test [8], -0.884; in test [9], -1.08; in test [10], -0.502. In addition, the z-score in [2] was -0.17 (inactive); in test [3], -1.03 (inactive); in test [4], -0.623 (inactive); in test [5], -0.29 (inactive).

The values are drawn from PubChem BioAssay.
